Out of some 63,000 compounds screened, about 1,100 (1.7%) were called active. This excerpt belongs to a sample that is enriched for actives. Measured potencies and affinities stand elsewhere. A number with no mark means an inactive call.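 How the source made its calls: active means compounds whose percent cytotoxicity in the single-dose primary screen, scaled between solvent and toxic-drug controls, exceeds 50; inactive means the rest.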
Assay: cytotoxicity in KRAS-transformed pancreatic duct cells, primary screen, cell-based, fluorescence, HTS (AID 431);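 further: 0% = DMSO solvent wells and 100% = doxorubicin-treated wells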
Details: HPDE-C7K KRASV12 cells, Alamar Blue viability, 48 h; at 10 µM; hits give high values

SMILES	cytotoxicity
CC(=O)Oc1c(Cl)c(N2CCOCC2)c(OC(C)=O)c2ccccc12	-27.5%
O=C(C1CCN(S(=O)(=O)Cc2ccccc2)CC1)N1CCN(c2ncccn2)CC1	11.4%
COc1ccccc1NC(=O)CSc1nnc(C)n1Cc1ccccc1	-12.1%
Nc1nc(-c2ccccc2Br)cs1	15.5%
C=CCn1c(O)c(C2=c3ccccc3=NC2=O)s/c1=N/c1nccs1	-2.3%
COc1cccc(N2CCN(CC(=O)c3c[nH]c4ccc(OC)cc34)CC2C)c1 (stereo not given)	17.4%
COCc1nc2ccccc2n1CCOc1ccccc1OC	-0.4%
CCOc1cc(C(=O)O)cc(Cl)c1OCC#N	-16.2%
CCc1nnc(NC(=O)c2c(O)c3cccc4c3n(c2=O)CC4)s1	50% (active)
COc1ccc(-c2cc(=O)[nH]c(NCc3ccccc3)n2)cc1	7.1%
COc1cccc(NC(=O)N2CCC(C(=O)Nc3ccc(C)cc3C)CC2)c1	-5.2%
c1ccc2c(c1)[nH]c1c(N3CCOCC3)ncnc12	-3.2%
O=C(O)CCCNc1cc(N2CCC3(CC2)OCCO3)c2noc3c2c1C(=O)c1ccccc1-3	40.2%
O=C(c1ccc2ccccc2c1)N1CCN(c2ccccc2)CC1	-11.6%
CCc1cccc(Nc2cc(C)nc3ncnn23)c1	-4.4%
CC(C)CSc1nc2c(c(=O)[nH]c(=O)n2C)n1CC(O)COc1cccc2ccccc12 (stereo not given)	63.6% (active)
CCOC(=O)N1CCN(C(=O)C2CC(=O)N(c3ccc(OC)cc3)C2c2ccc(OC)cc2)CC1 (stereo not given)	-8.1%
C=CCn1c(SCc2csc(C)n2)nc2scc(-c3ccc(C)o3)c2c1=O	80.2% (active)
CC(=O)N1CCN(c2nc(CC(C)C)c3c(c2C#N)CCC3)CC1	2%
O=C(Nc1ccccc1C(F)(F)F)N1CCN(c2ccc3nnc(-c4ccc(F)cc4)n3n2)CC1	1.9%
CCOc1ccc(C2CC(c3ccc(OC)cc3)n3ncnc3N2)cc1 (stereo not given)	-6.4%
CCOC(=O)c1c(NC(=O)c2ccco2)sc2c1CCCCC2	11.4%
CCOC(=O)c1sc(Nc2nc3c(OC)cccc3s2)nc1C	79.9% (active)
Cc1ccc(C)c(N2CCN(C(=O)c3ccc(NS(=O)(=O)c4c(C)noc4C)cc3)CC2)c1	17.4%

SMILES	cytotoxicity
COc1ccc2noc3c2c1C(=O)c1ccccc1-3	72.7% (active)
COC(=O)c1sc(N)c(C(=O)OC)c1COC(=O)c1c(C)noc1C	56.4% (active)
COc1ccc(Nc2nc(OC)nc(N3CCN(c4ccc(OC)cc4)CC3)n2)cc1	8.4%
Cc1ccc(-c2noc(CCC(=O)N3CCCC3)n2)cc1	-6.9%
CCOc1ccc2nc(-c3ccccc3)[nH]c2c1	57.3% (active)
CC(C)(C)OC(=O)N1CCC(c2c(C(=O)O)cnn2-c2ccccc2Cl)CC1	1%
COc1ccccc1-n1nnnc1SCc1ccccc1	-10.6%
CCOC(=O)C1C(C)N=C2SCC(=O)N2C1c1cccc(Br)c1 (stereo not given)	-13%
O=C(CSc1nn(-c2ccccc2)c(=S)s1)Nn1cnnc1	-11.8%
OC(COc1ccc(Cl)c2ccccc12)CN1CCN(c2ccccn2)CC1 (stereo not given)	18.3%
CCOc1cccc(C(=O)Nc2ccc(N(CC)CC)cc2)c1	87.5% (active)
Cc1ccc(-n2c(N)c(-c3nc4ccccc4n3C)sc2=S)cc1	9.5%
Cc1cc(Nc2ccccc2C(=O)O)nc2nc3ccccc3c(=O)n12	-5.3%
CC(Oc1ccc(Cl)cc1Cl)c1nc(-c2ccc(NC(=O)c3cccnc3)cc2)no1 (stereo not given)	59.3% (active)
COCCNC(=O)CSc1nc(-c2ccc(OC)c(OC)c2)cc(C(F)(F)F)n1	-8.7%
COc1ccccc1NC(=O)Nc1c(C)n(C)n(-c2ccccc2)c1=O	-1.8%
CCOC(=O)c1ccccc1NC(=O)c1cccs1	-12.9%
Cc1ccc(NC(=O)CC2SCCNC2=O)cc1Cl (stereo not given)	-0.4%
COc1ccc(-c2noc(CN(C)S(=O)(=O)c3ccc(Cl)cc3)n2)cc1OC	27.5%
O=C(NCCN1CCN(c2ccccc2F)CC1)C1c2ccccc2C(=O)N2CCc3ccccc3C12 (stereo not given)	-3.5%
CCCS(=O)(=O)N1CCCC(C(=O)NCc2ccc3c(c2)OCO3)C1 (stereo not given)	-6.2%
COc1cc(C2CC(=O)c3c([nH]c(C(=O)OCCOC(C)C)c3C)C2)cc(OC)c1OC (stereo not given)	5.8%
COc1ccc(C(=O)Nc2cccc(C)c2)cc1S(=O)(=O)N1CCOCC1	15.9%
CCOC(=O)c1c(N)sc2c(O)c(Br)ccc12	13.7%

SMILES	cytotoxicity
COC(=O)c1[nH]c2c(c1C)C(=O)CC(c1ccccc1)C2 (stereo not given)	48.3%
Cc1ccc2[nH]c(=O)c(CN(CCc3ccccc3)C(c3nnnn3Cc3ccco3)C(C)C)cc2c1 (stereo not given)	60.2% (active)
COc1ccccc1-c1cc(-c2cc(Cl)ccc2O)n[nH]1	-3.1%
COc1cccc(NC2=NC3(CCCCC3)N=C(N)N2)c1	-1.1%
CCCCn1c(SCN2C(=O)c3ccccc3C2=O)nc2cc(S(N)(=O)=O)ccc21	-14.9%
CC(O)CCc1nc2ccc(C(=O)O)cc2[nH]1 (stereo not given)	-5.2%
O=C(CCC1CCCC1)c1c(O)c2ccccc2oc1=O	18%
CSCSC1=C(C#N)C(c2ccccc2Cl)C(C(C)=O)=C(C)N1 (stereo not given)	23.4%
Cc1ccc(-c2nnn(CC(=O)N(Cc3cccs3)C(C(=O)NC(C)(C)C)c3ccco3)n2)o1 (stereo not given)	-2.9%
Cc1ccc(CN(Cc2cccnc2)C(=O)CN2C(=O)COc3ccccc32)o1	-12.5%
Cn1c(SCC(=O)Nc2ccc3c(c2)OCCO3)nnc1-c1ccco1	10.1%
NC(=O)c1c(NC(=O)Cc2cccs2)sc2c1CCC2	-2.4%
Cc1cc(S(=O)(=O)NCCN2CCOCC2)c(C)s1	1.5%
CCOC(=O)C1=C(C)N=C2SC(CC)C(=O)N2C1c1cccc(F)c1 (stereo not given)	-16.9%
NC(=O)c1ccsc1NC(=O)c1nc(-c2ccccc2)n(-c2ccccc2)n1	9.4%
COc1ccc(C2CC(=O)C3=C(C2)NC(C)=C(C#N)C3c2ccc(N(C)C)cc2)cc1 (stereo not given)	-3.8%
Cc1cccc(Nc2nc(N)nc(CN3CCN(c4ccccc4)CC3)n2)c1	-21.7%
Cn1nnnc1SCC(=O)N1CCc2ccccc2C1	-12.2%
COC(=O)c1ccc(CSc2nnc(NCc3ccccc3)s2)o1	-2.2%
COC(=O)C1CCN(Cc2cc(=O)oc3cc(OC)ccc23)CC1	-31.4%
O=C(Oc1cccc2c(OC(=O)N3CCOCC3)cccc12)N1CCOCC1	6.1%
O=C(OCc1ccccc1Cl)c1ccc(-n2cnnc2)cc1	-8%
N#Cc1nc(-c2cccs2)oc1NCCc1ccccc1	50.3% (active)
COc1cc(C2C(C(=O)c3cccs3)=C(O)C(=O)N2c2cc(C)on2)ccc1O (stereo not given)	14.5%

SMILES	cytotoxicity
COc1ccc(-c2noc(C)c2-c2ccc3ccccc3n2)c(O)c1	54.3% (active)
COc1ccc(-c2nc(N)ncc2-c2csc(C)n2)c(O)c1	-17.5%
COc1ccc(-c2nnc3sc(-c4cccs4)nn23)cc1OC	11.7%
Cc1cc(C)c2c(=O)n(CC(=O)NCCCN3CCN(c4ccccc4F)CC3)sc2n1	82.2% (active)
COc1ccc(N2C(=O)C3CCCN3C2c2ccccc2OC)cc1 (stereo not given)	-10%
CSc1nnc([C@H](C)NC(=O)OC(C)(C)C)o1	-22.1%
Cc1c(NC(=O)c2ccc(Br)o2)c(=O)n(-c2ccccc2)n1C	12.6%
O=C(/C=C/Nc1cccc(O)c1)c1ccccc1	15%
CCSC1=N/C(=C\c2ccc3c(c2)OCO3)C(=O)S1	40.9%
C/C(Cl)=C/Cn1c(NCCN(C)C)nc2c1c(=O)n(C)c(=O)n2C	10.3%
COc1ccc(NC(=O)c2ccc(Cl)c(S(=O)(=O)N3CCc4ccccc4C3)c2)cn1	80% (active)
CN(CC(=O)Nc1ccccc1Cl)C(=O)COC(=O)CNC(=O)c1ccc(Br)o1	-18.6%
Cn1c(SCC(=O)NC(C)(C)C)nnc1-c1ccc(C(C)(C)C)cc1	8.1%
O=C(Nc1cc(C(F)(F)F)ccc1N1CCOCC1)c1c(F)c(F)c(F)c(F)c1F	69.9% (active)
C=CCn1c(SCC(=O)N2CCN(C(=O)c3ccco3)CC2)nc2sc(CC)cc2c1=O	-11.5%
CC1(N2CCCCC2)CC2(O)C(=[N+]1[O-])CCC/C2=N\O (stereo not given)	15.9%
COc1ccc(S(=O)(=O)Cc2ccc(C(=O)NC3CC3)o2)cc1	-11.3%
O=C(Nc1nc(-c2ccco2)cs1)c1ccccc1	20.8%
CN1CCN(c2nc(-c3cccs3)cc(C(F)(F)F)n2)CC1	3.2%
CCOC(=O)Nc1ccc2c(c1)N(C(=O)CN1CCN(C)CC1)c1ccccc1S2	5.6%
COc1ccc2[nH]c3c(N4CCN(Cc5ccc6c(c5)OCO6)CC4)ncnc3c2c1	53.7% (active)
CCCCOc1ccc(S(=O)(=O)Nc2cc(OC)ccc2OC)cc1	32.5%
O=C(O)CCC(=O)OCC1CCCO1 (stereo not given)	-8.8%
